# Measured values from PubChem BioAssay (Tox21).
# Records with an inconclusive call do not appear. Entries that show only a call come without a potency. Some compounds were tested as several samples or in several runs, with calls that do not always agree. Unmarked numbers belong to inactive results. Activity calls are given as the source filed them. Calls follow the shape of the full dose curve.
# Biological target: 5-hydroxytryptamine receptor 2A (Homo sapiens) (UniProt P28223)
# Assay: 5-hydroxytryptamine receptor 2A (HTR2A) small molecule agonists, cell-based qHTS assay (AID 1963587); also: nearly all actives have a fitted effect of over 30% in size
# Conditions: HTR2A-CHO cells, calcium flux fluorescence, agonist mode; series mostly up to 76.8 µM
# Source text: National Center for Advancing Translational Sciences [NCATS]
# Division of Preclinical Innovation [DPI]
# U.S. Environmental Protection Agency [EPA]
# National Institutes of Environmental Health Sciences [NIEHS]
# National Toxicology Program [NTP]
# U.S. Food and Drug Administration [FDA]
# The HTR2A receptor is a subtype of the 5-HT2 receptor that belongs to the serotonin receptor family and is a G protein-coupled receptor (GPCR). The HTR2A-CHO cell line stably expressing human 5-hydroxytryptamine receptor 2A (HTR2A) can be used for screening agonists of interactions between 5-HT2 and its ligands. The HTR2A-CHO calcium flux assay is a homogeneous fluorescence-based assay for detecting the intracellular calcium level using FDSS kinetic plate reader system.
# HTR2A-CHO cells were dispensed at 2000 cells/3uL/well in 1536-well black-clear bottom plates using a Multidrop Dispenser. After the assay plates were incubated at a 37 C/5% CO2 incubator for 18 h, 3 uL of Dye Loading Buffer was transferred to the assay plate by a Flying Reagent Dispenser. The assay plates were incubated at 37 C for 1h. For agonist mode, 23 nL of compounds dissolved in DMSO, positive controls or DMSO only was transferred to the assay plate by a pin tool. The fluorescence intensity in the plates was measured using FDSS 7000EX kinetic plate reader for 2 min at 1 sec intervals.
# Potency is read from the fitted curve at half-maximal effect.
# Chain of 5-hydroxytryptamine receptor 2A (Homo sapiens) (P28223 whole entry, looked up): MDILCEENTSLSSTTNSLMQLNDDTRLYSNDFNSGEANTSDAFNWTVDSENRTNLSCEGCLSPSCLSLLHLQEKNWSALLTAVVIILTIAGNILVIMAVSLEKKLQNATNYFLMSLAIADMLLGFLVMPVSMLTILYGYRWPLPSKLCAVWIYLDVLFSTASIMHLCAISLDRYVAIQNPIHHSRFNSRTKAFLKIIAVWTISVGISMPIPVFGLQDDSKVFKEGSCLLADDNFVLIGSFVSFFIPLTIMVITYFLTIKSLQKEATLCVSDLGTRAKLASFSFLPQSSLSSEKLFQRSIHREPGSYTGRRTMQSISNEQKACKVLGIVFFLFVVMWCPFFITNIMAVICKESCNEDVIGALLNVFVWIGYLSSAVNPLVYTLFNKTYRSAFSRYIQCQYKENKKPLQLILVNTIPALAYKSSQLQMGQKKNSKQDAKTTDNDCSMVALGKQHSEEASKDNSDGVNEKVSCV
SMILES,Potency,activation
CC(C)=CCO,inactive,–
COC(=O)CCCC(=O)OC,inactive,–
CC1=C(/C=C/C(C)=C/C=C/C(C)=C/C(=O)Nc2ccc(O)cc2)C(C)(C)CCC1,inactive,–
CCC(=O)OC/C=C/c1ccccc1,inactive,–
Cc1cc(Cc2ccc(N)c(C)c2)ccc1N,inactive,–
Cc1cc(=O)[nH]c(C(C)C)n1,inactive,–
COc1ccccc1[N+](=O)[O-],inactive,–
Brc1cc(Oc2cc(Br)c(Br)c(Br)c2Br)c(Br)c(Br)c1Br,inactive,–
CCCCC/C(C=O)=C\c1ccccc1,inactive,–
O=c1[nH]nnc2ccccc12,inactive,–
CCCCCCCCCCCCCC(=O)O,inactive,–
C=CCNCC=C,inactive,–
O=C(O)CCCCCCCCC(=O)O,inactive,–
COC(=O)c1cccc(C(=O)OC)c1,inactive,–
CCCCOCCOCCSC#N,inactive,–
CCC(O)OC(O)CC (stereo not given),inactive,–
Cc1occc(=O)c1O,inactive,–
c1ccc2n[nH]nc2c1,inactive,–
CCCCOC(=O)c1ccc(O)cc1,inactive,–
CCCCN(CCCC)CCCC,inactive,–

SMILES,Potency,activation
O=C(O)CCCC[C@@H]1SC[C@@H]2NC(=O)N[C@@H]21,inactive,–
CC1=CC2C3CC(C=C3C)C2C1 (stereo not given),inactive,–
CCCCOCCOC(=O)c1ccccc1C(=O)OCCOCCCC,inactive,–
CCCCC(CC)COC(=O)C(C#N)=C(c1ccccc1)c1ccccc1 (stereo not given),inactive,–
COc1ccc(NC(C)=O)cc1N,inactive,–
C/C=C(C)/C=C/C=C(C)C,inactive,–
Cc1cccc(C)c1O,inactive,–
CCC[C@H](N[C@@H](C)C(=O)N1[C@H](C(=O)O)C[C@@H]2CCCC[C@@H]21)C(=O)OCC,inactive,–
C=C(C)CNCC,inactive,–
C=C(C)C(=O)O,inactive,–
c1ccc2ccccc2c1,inactive,–
CCOCCO,inactive,–
OCC1CCCO1 (stereo not given),inactive,–
O=[Se](O)O,19.5 µM (active),-0.26% [at 15.9 µM]
C=CC(=O)OCCOCCOCCOCCOC(=O)C=C,inactive,–
CCCCC1(COC(=O)CCC(=O)O)C(=O)N(c2ccccc2)N(c2ccccc2)C1=O,inactive,–
CCC(=O)/C=C/C1C(C)=CCCC1(C)C (stereo not given),inactive,–
C=C[Si](OCCOC)(OCCOC)OCCOC,inactive,–
c1ccc(Nc2ccccc2)cc1,inactive,–
